Only a selection was taken, and hits are over-represented in it overall.
Sm TGR block – blocks Schistosoma mansoni thioredoxin glutathione reductase. purified TGR, DTNB reduction, TNB absorbance 405 nm. Potency, µM (highest dose often 114 µM), without a hit: top-dose activity change, negative = inhibition, actives largely listed as inhibitors. 3% of 360,000 active. AID 485364; also: potency is read from the fitted curve at half-maximal effect; % is scaled to controls: 0 for no effect and ±100 for the full control effect; nearly all actives have a fitted effect of over 60% in size
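TGR 20 nM + NADPH 100 uM (dispensed conc.), cpd preinc 15 min RT; start with NADPH (500 uM addition) then DTNB (15 mM addition). Kinetic TNB absorbance, 405 nm filter. Four-parameter Hill fit across titration.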
FBPA Giardia inh – blocks Giardia fructose-bisphosphate aldolase activity. A8B2U2. purified Giardia FBPA. Potency, µM (titrated, usually from 59.6 µM), inactives show top-dose activity, negative = inhibition, most hits filed as inhibitors. 0.71% of 290,000 active; also: potency is read from the fitted curve at half-maximal effect; % is scaled to controls: 0 for no effect and ±100 for the full control effect; nearly all actives have a fitted effect of over 55% in size
Target sequence (A8B2U2 whole entry, looked up): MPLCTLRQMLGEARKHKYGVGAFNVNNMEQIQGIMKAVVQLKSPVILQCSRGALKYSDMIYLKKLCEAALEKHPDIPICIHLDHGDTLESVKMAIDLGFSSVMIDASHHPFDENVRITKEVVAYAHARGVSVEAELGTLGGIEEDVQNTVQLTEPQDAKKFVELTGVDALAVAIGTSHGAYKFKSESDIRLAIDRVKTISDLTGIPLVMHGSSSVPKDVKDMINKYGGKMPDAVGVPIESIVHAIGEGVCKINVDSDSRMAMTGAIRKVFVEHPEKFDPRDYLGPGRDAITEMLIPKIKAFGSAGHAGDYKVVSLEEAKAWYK
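Giardia FBPA (40 nM reagent) was preincubated 10 min at RT with compound (up to 57.5 uM final), then substrate plus GAPDH/TPI/NAD/arsenate coupling system with diaphorase/resazurin was added; resorufin fluorescence (525/598 nm) was read after 20 min.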
Tb PYK inh – blocks Trypanosoma brucei pyruvate kinase; Q57TT1; TbPYK enzyme, Kinase-Glo Plus ATP luminescence, 45 min; Potency, µM (top dose mostly 76.8 µM), inactives show at the top dose activity, negative = inhibition, most hits filed as inhibitors; 0.12% of 410,000 active; also: potency is read from the fitted curve at half-maximal effect; % is scaled to controls: 0 for no effect and ±100 for the full control effect; nearly all actives have a fitted effect of over 50% in size
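Readout: single end-point luminescence (Kinase-Glo Plus, 10 min). Reaction conditions were TbPYK/substrate plus 130 uM ADP, 45 min at RT, pH 7.2 TEA buffer. No-enzyme wells served as controls, and data were normalized before concentration-response fitting.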
CHX counter – affects cycloheximide protein synthesis inhibition readout, counter-screen | cell reporter, cycloheximide protein synthesis inhibition counterscreen | max response, % | 12% of 300,000 active; in the data active = max response mostly above about 13%, no sharp cut-off; inactive = mostly below about 14%; also: read at 38.3 µM for the half of the compounds with a filed dose; 0% is about no effect
Shiga inhibitor – inhibitors of Shiga toxin in Vero cells; inhibition, % at 38.7 µM; Vero cells, Shiga toxin protein synthesis inhibition reporter; 9.2% of 290,000 active; AID 2315; in the data active = inhibition mostly above about 28%, no sharp cut-off; inactive = mostly below about 43%; also: 0% is about no effect
LmPK inhibitor – inhibitors of Leishmania mexicana pyruvate kinase. Q27686. purified LmPK, Kinase-Glo ATP luminescence, 1 h. Potency, µM (series often up to 57.5 µM), for inactives: at the highest dose activity change, negative = inhibition, most hits filed as inhibitors. 0.37% of 290,000 active. AID 1721; also: potency is read from the fitted curve at half-maximal effect; % is scaled to controls: 0 for no effect and ±100 for the full control effect
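Pyruvate kinase activity monitored as ATP production (luciferase luminescence). Conditions: 0.1 nM enzyme, 0.5 mM PEP, 0.1 mM ADP, 1 h, RT; normalized against uninhibited and no-enzyme wells.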
* marks the source's active call; other numbers are inactive results; ? = inconclusive; · = not tested or not shown; [ ] = remark or other dose. Unless noted, calls follow the shape of the dose curve; as a rule, active = well fitted curve in the direction sought with a large enough effect; inconclusive = small, poorly fitted or top-dose-only effect, or another doubt; inactive = no such curve, though single readings can be large; an effect the other way counts as inactive or inconclusive.

SMILES	Sm TGR block	FBPA Giardia inh	Tb PYK inh	CHX counter	Shiga inhibitor	LmPK inhibitor
N#C/C(C(=O)c1ccccc1)=C1/SC=C(N)N1c1ccccc1	?	?	·	39*	122*	-7%
Cc1cccnc1NC(=O)NC(=O)c1ccc(C(C)(C)C)s1	-6%	3%	1%	38*	63*	-1%
COCCn1c(=O)c(-c2ccc(Cl)cc2)nc2cnc(Oc3ccccc3)nc21	·	-9%	-4%	·	·	·
CC(=O)Nc1cccc(/C(C)=N/NC(=O)c2ccc(O)cc2)c1	3%	0%	-4%	31*	52	-2%
Cc1ccc(-n2ncc(C(=O)N3CCN(Cc4ccccc4)CC3)c2C2CCN(C(=O)OC(C)(C)C)CC2)c(C)c1	-2%	·	24%	·	·	·
Clc1ccc(CNc2ncccn2)cc1	5%	11%	0%	26*	43*	-1%
COc1cc(/C=C2\C(=O)NC(=O)N(c3ccccc3)C2=O)cc(OC)c1O	87%	10µM*	?	-3	3	-5%
CCCCCn1c(-c2ccc(OC)c(OC)c2)nc2ccccc21	0%	·	3%	·	·	·
CN(C)c1ccc(/C=C/c2ccncc2)cc1	-12%	-8%	2%	32*	68*	-3%
CC(=Nc1ccc(Br)cc1)c1sc2ccccc2c1O	0%	-13%	-3%	60*	111*	-17%
COc1ccc(OC)c(CNC(=O)c2cc(S(=O)(=O)N3CCC(C)CC3)cn2C)c1	-1%	·	4%	·	·	·
CCN(CC)S(=O)(=O)c1ccc(Cl)c(NC(=O)COC(=O)/C=C/c2ccc(O)c(OC)c2)c1	-11%	-12%	0%	7	3	3%
NC(N)=NS(=O)(=O)c1ccc(NC(=S)NC(=O)c2ccccc2)cc1	16µM*	?	-9%	5	18	0%
Cc1cc(N2CCOCC2)nc(SCC(=O)c2ccc(Cl)cc2)n1	-28%	4%	2%	-3	-16	4%
O=C(CCn1c(=O)sc2ccccc21)Nc1nccs1	6%	1%	-1%	33*	40	13%
CCc1ccccc1NC(=O)COc1ccc2c(c1)OCO2	-5%	0%	-3%	15*	47*	1%
CCOc1ccc(NC(=O)C2C3CC/C=C\CCC32)cc1 (centres undefined)	0%	2%	-2%	17*	35	4%
COc1ccc(-c2ccc(CCC(=O)O)n2CC(=O)Nc2cccc(Cl)c2C)cc1	-30%	·	3%	·	·	·
COc1ccc(-c2cc(C(=O)Nc3cccnc3)no2)cc1OC	-12%	3%	4%	32*	60*	3%
CC(C)(C)OC(=O)N1CCN(C(=O)Nc2ccc3c(c2)OCCO3)CC1	6%	-1%	2%	24*	26	0%
CCc1nn(C(C)C(=O)NCc2ccc(Cl)cc2)c(=O)c2cc3occc3n12 (centres undefined)	3%	8%	1%	12*	11	1%
Cc1cccc(C(=O)Nc2nnc(SCc3cc(=O)n4cccc(C)c4n3)s2)c1	4%	·	0%	·	·	·
CCc1ccc(NC(=O)c2noc3c2CCC3)cc1	-34%	-12%	-1%	25*	28	14µM*
N#C/C(C(=O)N1CCCCC1)=C1\Nc2ccccc2S1	-1%	-24%	-8%	37*	58*	-2%
O=C(Nc1ccc(F)cc1F)c1ccc2ncsc2c1	3%	-2%	-3%	63*	97*	-2%
SMILES	Sm TGR block	FBPA Giardia inh	Tb PYK inh	CHX counter	Shiga inhibitor	LmPK inhibitor
CN(Cc1ccccc1)C(=O)Nc1ccc2c(c1)N(C)C(=O)c1ccccc1S2	7%	·	4%	·	·	·
COC(=O)[C@@H](NC(=O)c1ccc(OC2CCN(Cc3ccccn3)CC2)cc1)C(C)C	0%	3%	2%	-3	37	-2%
Cc1ccc(NCc2cccn2-c2nnc(N3CCC(C(=O)NCCc4ccc(Cl)cc4)CC3)s2)cc1	4%	·	-4%	·	·	·
O=C(NNc1c([N+](=O)[O-])cc(C(F)(F)F)cc1[N+](=O)[O-])c1ccco1	-7%	·	?	-7	-13	-1%
Cc1ccc(NC(=O)Nc2nnc(-c3ccccc3)o2)cc1	12%	7%	-3%	51*	77*	1%
CCOC(=O)c1ccc(N2C(=O)c3n[nH]c(C)c3C2c2ccco2)cc1 (centres undefined)	-30%	11%	2%	6	-6	0%
Cc1onc(-c2ccccc2Cl)c1C(=O)N1CCCCC1	6%	-1%	-4%	-2	2	3%
N#CCSc1ncnc2ccccc12	2%	3%	0%	1	-4	-1%
COc1ccccc1NC(=O)C1=C(C)Nc2nnnn2C1c1ccccc1OC (centres undefined)	-4%	0%	1%	-1	12	-4%
Cc1cc2cc(CCNS(=O)(=O)c3ccc(Br)cc3)c(=O)[nH]c2cc1C	-6%	·	-3%	·	·	·
CN(C)S(=O)(=O)c1ccc(N=Cc2c(C(F)(F)F)[nH]n(C)c2=O)cc1	0%	-16%	-6%	-3	11	14%
Cc1ccc(C(=O)NCc2ccc(F)cc2)s1	·	·	0%	·	·	·
CC(=O)Nc1nc2ccc(-c3nc4ccccc4o3)cc2s1	0%	-2%	-6%	61*	54*	-4%
Cc1oc2cc(O)ccc2c(=O)c1Oc1ccc2ccccc2c1	1%	18%	·	13	38*	6%
COc1cccc(OC)c1C(=O)Nc1cccc(-n2cnnn2)c1	-1%	-1%	-23%	-2	-6	7%
O=C(NCc1cccc(F)c1)C1CCC(=O)N(CCc2cccc(F)c2)C1 (centres undefined)	2%	·	-2%	20*	13	1%
CC(C)(C)Cc1nnc(NC(=O)CCc2ccccc2)s1	-2%	7%	-1%	13*	8	-2%
Cc1c(C(=O)N2CCC[C@H]2CO)oc2c(F)cccc12	4%	10%	-1%	24*	36*	-4%

From PubChem
